The list is not random: actives were taken first. Their share in the collection is about 3.1%.
Mcl-1 Bim block = disrupts Bim peptide binding to human Mcl-1; inhibition, % at 10 µM; Q07820; 190,000 compounds, 0.1% hits; Bead-based flow cytometry, Bim peptide-Mcl-1 binding; in the data active = inhibition above about 40%;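 also: 0% = no compound tracer wells and 100% = peptide blocker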
Target sequence (Q07820 whole entry, looked up): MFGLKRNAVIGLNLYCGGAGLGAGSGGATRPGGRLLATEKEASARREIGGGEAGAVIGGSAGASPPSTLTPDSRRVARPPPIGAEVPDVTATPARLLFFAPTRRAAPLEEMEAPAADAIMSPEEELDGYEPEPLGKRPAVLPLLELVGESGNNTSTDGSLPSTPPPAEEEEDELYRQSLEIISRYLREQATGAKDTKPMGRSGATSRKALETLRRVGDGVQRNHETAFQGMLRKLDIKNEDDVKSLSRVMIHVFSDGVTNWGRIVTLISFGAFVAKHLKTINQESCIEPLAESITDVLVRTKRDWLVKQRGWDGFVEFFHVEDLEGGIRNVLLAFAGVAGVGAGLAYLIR
14-3-3 Bad inh = disrupts binding of bovine 14-3-3 zeta to phospho-Bad peptide | P63103 | TR-FRET 14-3-3zeta/Dy647-pBad peptide displacement, 1 h | inhibition, % at 21.7 µM | 220,000 compounds, 0.71% hits;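 active = inhibition above about 70%, limit read from the data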;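 also: 0% = full 14-3-3 plus peptide FRET controls and 100% = background without 14-3-3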
Target sequence (P63103 whole entry, looked up): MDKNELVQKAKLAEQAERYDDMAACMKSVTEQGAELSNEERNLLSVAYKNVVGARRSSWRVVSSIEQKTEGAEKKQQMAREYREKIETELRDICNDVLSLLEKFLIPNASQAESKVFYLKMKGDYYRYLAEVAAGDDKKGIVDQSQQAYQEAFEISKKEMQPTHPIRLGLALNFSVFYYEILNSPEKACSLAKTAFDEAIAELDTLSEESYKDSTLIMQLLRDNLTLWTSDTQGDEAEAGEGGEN
Mcl1-Noxa inh = Mcl-1/Noxa interaction inhibition. Q07820. TR-FRET Mcl-1/Noxa peptide binding, 2 h. inhibition, % at 21.7 µM. 220,000 compounds, 1.5% hits. AID 1022;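 active = compounds that cut the protein-peptide binding signal by more than 50% relative to plate controls in a single-dose test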;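 also: His-tagged Mcl-1 with rhodamine Noxa BH3 peptide and terbium anti-His antibody; 0% = Mcl-1 plus Noxa peptide wells and 100% = peptide-only wells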
NCF1 inh = inhibitors of human p47phox binding. inhibition, % at 24.7 µM. 220,000 compounds, 0.53% hits. p47phox/p22phox peptide binding, fluorescence polarization, 2 h. P14598. AID 1274;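 active = inhibition above about 30%, limit read from the data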;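 also: 0% = p47phox with labelled peptide and 100% = labelled peptide alone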
Mcl1 Bid PPI = disrupts binding of human Mcl-1 to Bid peptide; Q07820; TR-FRET Mcl-1/Bid-Dy647 peptide binding, 1536-well; inhibition, % at 21.7 µM; 220,000 compounds, 0.97% hits; AID 1021;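 active = compounds that cut the binding signal by more than half at the single screening dose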;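 also: His-tagged Mcl-1 with europium anti-His antibody binding Bid BH3 peptide; 0% = Mcl-1 plus peptide wells and 100% = peptide-only wells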
* hit, by the source's call; / = not tested or not shown; [ ] = dose if it differs, or a comment.

SMILES	Mcl-1 Bim block	14-3-3 Bad inh	Mcl1-Noxa inh	NCF1 inh	Mcl1 Bid PPI
N#Cc1ccc(Oc2nc(C#N)cc(-c3ccccc3)n2)cc1	-1	-2	14	-3	-9
CC1CCN(C(c2ccc(N(C)C)cc2)c2nnnn2C(C)(C)C)CC1 (stereo not drawn)	0	-2	78*	-7	0
CN1CCN(S(=O)(=O)c2ccc(NC(=O)Cc3cccs3)cc2)CC1	0	-6	13	-22	-35
Cc1cccc(Nc2c3c(nc4ccccc24)CCC3)c1	/	0	27	-1	0
CC(NCc1ccc(S(N)(=O)=O)cc1)C(=O)N1c2ccccc2CC1C (stereo not drawn)	/	14	-3	-6	9
COc1cc(/C=C2/NC(=O)N(Cc3ccccc3F)C2=O)cc(OC)c1O	51*	-2	57*	-10	-46
CCSc1ccccc1C(=O)N=C1NC(=O)CC2C(=O)NCCN12 (stereo not drawn)	-7	-7	-2	-6	-11
Cc1cc(N2CCCC2)nc2ccc(NC(=S)NC(C)C)cc12	-2	-5	61*	4	-25
CCN1/C(=C2\OC(=S)N(C)C2=O)C=Cc2ccccc21	0	0	8	-84	-2
COc1ccc(N2Cc3cccc(C(=O)N4CCN(C(=O)c5ccco5)CC4)c3C2=O)cc1	2	3	74*	-21	-26
CCO[C@H]1OC(C(=O)NCc2nc3ccccc3[nH]2)=C[C@@H](C)[C@@H]1CCCO	0	-5	-8	-2	-10
Cc1ccc(NC(=O)CN2C(=O)N/C(=C/c3cc(C)n(-c4cccc(C(=O)O)c4)c3C)C2=O)cc1	-1	35	73*	-36	-97
NS(=O)(=O)c1ccc(S(=O)(=O)N2CCCC2)cc1	-6	7	-7	-13	-29
COC(=O)c1ccccc1NC(=O)NC1CCCCC1	/	-3	5	-3	-2
CCN1CCN(c2cc(SC(C)C)nc(-c3ccc(OC)cc3)n2)CC1	0	71*[fluorescence artefact?]	20	-6	3
O=C(Nc1ccc2c(c1)OCCO2)c1ccccn1	-1	-21	8	-2	-25
CCOc1ccc2nc(NC(=O)/C=C/c3ccc4c(c3)OCO4)sc2c1	0	40	56*	-26	60*
CCN(CC)c1ccc(CNc2nc3ccccc3n2C)cc1	/	1	11	0	97*
Cc1oc2c(O)c(O)ccc2c(=O)c1-c1ccccc1	/	-4	71*	0	-38
COCCn1nnnc1C(c1ccc(O)c(OC)c1)N1CCc2ccccc2C1 (stereo not drawn)	-1	45	77*	12	-10
COc1ccc(-c2cc3ccccc3oc2=O)cc1NC(=S)NC(=O)c1ccc2c(c1)OCCO2	-4	77*[fluorescence artefact?]	-47	25	-3
CCCN(C(=O)COc1ccc(Cl)cc1Cl)c1c(N)n(Cc2ccccc2)c(=O)[nH]c1=O	0	-2	13	4	-31
O=C(COc1ccccc1Cc1ccccc1)NCCCN1CCOCC1	/	6	16	-17	-18
CCOC(=O)c1c(C)oc2cc(Br)c(OC(=O)N3CCOCC3)cc12	-1	4	-2	-1	92*
COc1cc(S(=O)(=O)NCCCN2CCOCC2)ccc1-n1cnnn1	0	70*	34	6	25
SMILES	Mcl-1 Bim block	14-3-3 Bad inh	Mcl1-Noxa inh	NCF1 inh	Mcl1 Bid PPI
NC(=O)C1CCN(C2=C(NS(=O)(=O)c3ccccc3)C(=O)c3ccccc3C2=O)CC1	/	2	-1	0	-19
Cc1cc(C)cc(-n2cccc2/C=C2/C(=N)N3C(=NC2=O)SN=C3S(C)(=O)=O)c1	3	-2	34	-115	-12
CCOc1nsc(OCC)n1	/	1	59*	6	-4
CCOC(=O)CSc1nn(C)c(=S)s1	1	49	-7	-11	57*
COC(=O)c1cc(N2C(=O)C3C(C2=O)C2(C)C=CC3(C)O2)ccc1Cl (stereo not drawn)	6	6	69*	1	-1
Cc1cccc(-n2[nH]c3c4c(ccc3c2=O)C(=O)c2ccccc2C4=O)c1	-5	-1	55*	50*	-9
O=C(Nc1cccnc1)c1cc2c(ccc3ccccc32)o1	0	77*	36	-13	26
C=CCNC(=O)c1ccc(-c2nc(-c3ccc(Cl)c(Cl)c3)cs2)cc1	0	8	5	2	-15
COc1ccc(/C=C2/NC(=O)N(CC(=O)Nc3cccc(C)c3)C2=O)cc1O	-1	3	11	2	-18
O=C(CSc1ccsc1[N+](=O)[O-])N1CCN(c2ccc(Cl)cc2)CC1	-4	10	95*	-8	-1
N#Cc1c(Cl)c(Cl)c2nnc(-c3ccc(Br)cc3)n2c1Cl	7	95*[fluorescence artefact?]	-40	-97	14
C/C(=N\NC(=O)COc1ccc(C#N)cc1)c1ccccc1OC(F)F	49*	9	-1	7	-13
O=C(Cn1c2ccccc2c(=O)c2ccccc21)N/N=C/c1cc([N+](=O)[O-])ccc1N1CCCCC1	-8	70	43	2	67*
C/C(=N/NC(=O)CSc1nc2ccccc2s1)c1ccncc1	/	-10	-12	3	-9
O=C(COC(=O)c1cc2ccccc2oc1=O)Nc1cccc(S(=O)(=O)N2CCCCCC2)c1	-1	10	0	2	-23
COc1cc(/C=C(\C#N)c2nc3ccccc3s2)cc([N+](=O)[O-])c1O	4	28	99*	-86	49
Cc1ccc(S(=O)(=O)Nc2ccc(O)c(Sc3ncn[nH]3)c2)cc1	-1	-11	23	-10	-29
C=CCOc1c(CNc2nccs2)cccc1OCC	-1	0	9	36*	-20
Cc1ccccc1NC(=O)CSc1ccc(-c2ccco2)nn1	-3	0	13	-12	-12
COc1ccc(CCNC(=O)C/C(C)=N/NC(=O)C2CCCCC2)cc1OC	-4	3	-2	-2	-13
O=C(CSc1nnc(-c2ccncc2)o1)NCc1ccccc1Cl	0	-2	1	-3	101*
Fc1ccc(C2=Nc3cccc4cccc(c34)N2)cc1	24	-5	19	1	-43
COc1ccc2c(C)cc(SCC(=O)Nc3nsc(-c4ccc(C)cc4)n3)nc2c1	-3	7	-18	-3	3
CCOc1ccc(-c2ccc(/C=C3/C(=N)N4C(C)=CSC4=NC3=O)o2)c([N+](=O)[O-])c1	0	64	66*	22	68*
O=C(NNc1c(Cl)cccc1Cl)c1cccs1	/	91*	8	-4	3
N#C/C(=C/c1cn[nH]c1-c1ccc(Br)cc1)C(=O)O	0	2	0	-3	-7
COc1ccc(-c2ccc(C#N)c(SCC(=O)Nc3sc4c(c3C#N)CCC4)n2)cc1OC	18	92*[fluorescence artefact?]	16	34*	73*

From PubChem BioAssay
